Screening results deposited in PubChem by The Scripps Research Institute Molecular Screening Center.
Shown is part of a subset that was picked to be rich in hits.
TbREL1 inh = TbREL1 inhibition, primary screen. TbREL1 RNA ligation, FRET fluorescence. inhibition, % at 9.66 µM. 0.49% of 89,000 active;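 active = inhibition above the mean inhibition across all screened compounds plus 3 SD, cut at about 11% in these data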;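 also: 0% = plate median of test wells and 100% = NSC42067 control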
Target sequence (P86926 whole entry, looked up): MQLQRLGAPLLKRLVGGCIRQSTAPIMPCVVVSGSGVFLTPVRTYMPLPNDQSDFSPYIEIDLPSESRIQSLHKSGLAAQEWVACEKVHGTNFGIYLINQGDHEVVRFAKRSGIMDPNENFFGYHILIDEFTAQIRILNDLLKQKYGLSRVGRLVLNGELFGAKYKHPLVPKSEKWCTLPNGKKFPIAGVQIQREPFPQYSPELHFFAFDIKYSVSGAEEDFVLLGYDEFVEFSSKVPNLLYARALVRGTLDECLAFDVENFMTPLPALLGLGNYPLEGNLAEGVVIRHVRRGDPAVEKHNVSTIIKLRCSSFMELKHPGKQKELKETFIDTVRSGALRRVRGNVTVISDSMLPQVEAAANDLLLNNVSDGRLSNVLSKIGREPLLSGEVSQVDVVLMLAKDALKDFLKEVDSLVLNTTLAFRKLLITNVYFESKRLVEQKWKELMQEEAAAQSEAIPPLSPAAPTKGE
TbREL1 conf = TbREL1 inhibition, confirmation; shares compounds with TbREL1 inh; TbREL1 RNA ligation, FRET fluorescence; inhibition, % at 9.66 µM; 37% of 390 active;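 active = mean inhibition across replicates above a set limit taken from the earlier primary screen, cut at about 11% in these data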;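 also: 0% = REL1 with substrate and DMSO and 100% = REL1 plus control inhibitor NSC42067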
* marks the source's active call; other numbers are inactive results.

SMILES	TbREL1 inh	others
O=C(O)CN1C(=O)SC(Nc2ccc(Cl)cc2)C1=O (stereo not drawn)	11.1*	TbREL1 conf=5.7
O=C(O)c1ccccc1-c1noc(-c2ccccc2F)n1	13.5*	TbREL1 conf=3.9
CC[C@H]1OC(=O)[C@H](C)[C@@H](O[C@H]2C[C@@](C)(OC)[C@@H](O)[C@H](C)O2)C(C)[C@@H](O[C@@H]2O[C@H](C)C[C@H](N(C)C)[C@H]2O)[C@](C)(O)C[C@@H](C)CN(C)[C@H](C)[C@@H](O)[C@]1(C)O (stereo partly drawn)	-2.4
Cc1cccc(Cn2cc(COC(=O)Nc3ccc(F)cc3)nn2)c1	15.5*	TbREL1 conf=-0.5
COC(=O)Cn1cnc2c(NC(=O)c3ccccc3)ncnc21	3.5
C[C@@H](NCCCn1cnc2c(OCc3ccccc3)ncnc21)c1cccc2ccccc12	12.5*	TbREL1 conf=13.1*
CN(C)CCCN(C(=O)c1ccc(S(=O)(=O)N2CCCC2)cc1)c1nc2ccc(Br)cc2s1	9.9
COC(=O)C1CN(Cc2ccccc2)CCS(=O)(=O)N1Cc1ccccc1F (stereo not drawn)	-1.0
O=C(O)c1ccccc1-c1ccccc1C(=O)NNc1ccccc1	0.8
CCCCC(=O)OCC(=O)Nc1ccc(OC(F)F)cc1	-1.2
CCOc1ccc(/C=N/n2c(-c3n[nH]c4c3CCC4)n[nH]c2=S)cc1	-0.6
CCCCCCOC(=O)CCn1[nH]c(=O)c2ccccc2c1=O	1.6
COc1ccc(-n2c(SCC(=O)Nc3ccc(Oc4ccccc4)cc3)nnc2-c2cccnc2)cc1	5.6
CS(=O)(=O)N1c2ccccc2C[C@H]1Cc1cc2ccccc2o1	12.2*	TbREL1 conf=-0.6
CC(C)NC(=O)CCCn1cc([N+](=O)[O-])cn1	2.6
Cc1ccc(CN2CCCCC(NC(=O)c3ccccc3C)C2=O)cc1 (stereo not drawn)	0.4
COC[C@@H]1CCCN1c1ccc2c(c1)O[C@@H]1CCN(C1)S2(=O)=O	-0.8
COc1ccc(CN(C)CC(O)COC(c2ccc(OC)cc2)c2ccc(OC)cc2)cc1 (stereo not drawn)	12.5*	TbREL1 conf=7.6
O=C(CSc1nnc(-c2ccccc2)n1-c1ccccc1)Nc1cccc2ccccc12	-5.3
COC(=O)C1=C(C(=O)OC)[C@@]2([C@@H](Cc3ccc(C)cc3)Nc3ccccc3)C=C[C@@H]1O2	3.9
O=C(NCCN1CCC(Cc2ccccc2)CC1)C1CCCN(S(=O)(=O)c2ccccc2[N+](=O)[O-])C1 (stereo not drawn)	2.6
Cc1ccc2nc(-c3ccc(NC(=O)CSc4nnc(-c5cc(-c6ccc(F)cc6)n[nH]5)n4N)cc3)sc2c1	0.8
Nc1[nH]c(C(=O)c2ccccc2)c(-c2ccc(Cl)cc2Cl)c1C(=O)NCCC1=CCCCC1	6.0
C=CCn1c(SCC(=O)O)nnc1-c1ccco1	1.1
CC(C)(C)c1ccc(-c2nnc(SCC(=O)Nc3cccc4ccccc34)n2Cc2ccco2)cc1	0.1
SMILES	TbREL1 inh	others
C#CCOCCOCCOCCNc1nc(N2CCN(C(=O)Cn3cc(CCCN=C(N)N)nn3)CC2)nc(N2CCN(C(=O)[C@H]([C@@H](C)O)n3cc(CCCCN)nn3)CC2)n1	2.8
CN1CCN(C(=S)Nc2ccc([N+](=O)[O-])cc2)CC1	-1.5
O=c1c2c(O)cc(O)cc2oc2c(O)ccc(O[C@H]3O[C@@H](CO)[C@H](O)[C@@H](O)[C@@H]3O)c12	4.9
Cc1ccccc1CN1CCCCC(NC(=O)C2CCCC2)C1=O (stereo not drawn)	1.5
Cc1ccc(S(=O)(=O)N2OC(c3ccccc3)C[C@H]2CC=C(c2ccccc2)c2ccccc2)cc1 (stereo partly drawn)	-0.3
C=CCc1cccc(CNc2ccc(Br)cc2)c1O	-3.0
Cc1ccc(S(=O)(=O)N2CCCC2C(=O)N2CCN(c3ccccc3)CC2)cc1 (stereo not drawn)	-2.1
COC(=O)C1=C(C)N(C)C(=NCc2ccc(C(F)(F)F)cc2)NC1c1ccccc1C(F)(F)F (stereo not drawn)	10.0
Cc1[nH]c2ccccc2c1C(=O)COC(=O)Cn1c(C)nc2ccccc21	1.1
O=C(CN1CCN(S(=O)(=O)c2ccc(F)cc2)CC1)Nc1ccccc1C(=O)NC1CC1	-1.1
O=C(O)c1ccccc1-c1ccccc1C(=O)Nc1cccc(Br)c1	11.1*
CCCCCn1c(=N)n(CC(O)COc2ccccc2OC)c2ccccc21 (stereo not drawn)	11.4*	TbREL1 conf=9.9
O=C(Nc1ccc(C(O)(C(F)(F)F)C(F)(F)F)cc1)c1ccc(F)cc1F	1.5
COC(=O)C1=C(C)N(Cc2ccc(C(F)(F)F)cc2)C(=NCc2cccc(C(F)(F)F)c2)NC1c1ccccc1C(F)(F)F (stereo not drawn)	19.9*	TbREL1 conf=25.4*
Cc1ccc(C)c(NC(=O)CN(C)C(=O)c2ccc3c(=O)n4c(nc3c2)CCC4)c1	0.3
CCC[C@H]1[C@@H](OC(=O)Oc2ccc([N+](=O)[O-])cc2)CC[C@@]23CCCN2C(=O)CCC[C@@H]13	-1.7
Cn1c(SCC(=O)Nc2ccc(S(=O)(=O)Nc3nccs3)cc2)nc2sc3c(c2c1=O)CCCC3	-5.6
CN1CCN(c2ccc(NC(=O)c3cccs3)cc2)CC1	5.2
C#CCN1C(=O)[C@@](O)(c2cccn2C)c2cc(F)ccc21	-7.8
CC(NCC(O)COc1ccc2ccccc2c1)c1ccccc1 (stereo not drawn)	13.8*	TbREL1 conf=14.5*
CN(C(=O)c1ccccc1C(=O)OCC(=O)NCc1cccs1)C1CCCCC1	-2.5
COc1ccc(/C=N/Nc2nc(-c3ccc(Cl)cc3)cc(C(F)(F)F)n2)cc1OC	-2.4
Cc1ccccc1C1CCC2(CC1)CCN(CC[C@@H](O)c1ccccc1)C2=O (stereo partly drawn)	-3.4
Cc1cc(=O)[nH]c(SCC(=O)Nc2ccc(Cl)cc2)n1	0.9
Cc1ccc(NC(=O)C2CCN(c3nnc(-n4cccc4)s3)CC2)cc1C	-3.3
SMILES	TbREL1 inh	others
COc1ccc(-c2cnnc(N/N=C/c3ccc(OC)c(OC)c3)n2)cc1	11.1*	TbREL1 conf=-1.5
COc1ccc(OC)c(-c2cc(C(=O)N3CCOCC3)no2)c1	100.1*	TbREL1 conf=1.1
COc1ccc(S[C@]2(C(=O)N3CCOCC3)CC(=O)N[C@@H]2c2ccc(OC)cc2)cc1	-3.7
COC(=O)[C@]12C[C@H](CC(=O)N3CCN(C(=O)C4CC4)CC3)C(=O)N(Cc3ccc(Cl)cc3Cl)C1=C[C@H](C1CCCC1)O[C@@H]2C	6.0
Nc1[nH]c(C(=O)c2ccccc2)c(-c2ccc3ccccc3c2)c1C(=O)NCCc1ccc(Cl)cc1	4.9
COC(=O)C1=C(C)N(Cc2ccc(C(F)(F)F)cc2)C(=NCc2ccc(C(F)(F)F)cc2)NC1c1ccccc1C(F)(F)F (stereo not drawn)	17.2*	TbREL1 conf=24.1*
COc1ccc(F)c(-c2nc(CN3CCN(C(=O)c4ccco4)CC3)c(C)o2)c1	-2.8
O=C(N/N=C/c1ccccn1)c1cccs1	12.1*	TbREL1 conf=6.0
CCN(C(=O)C1CCCN(c2nnc(-n3cccc3)s2)C1)c1ccccc1C (stereo not drawn)	-1.4
CCCCCCCCN1C(=O)[C@@H](CC(=O)N2CCSCC2)C[C@@]2(C(=O)OC)C1=C[C@H](C(C)C)O[C@@H]2C1CC1	7.6
COc1cc(O)c2c(=O)c3c(O[C@H]4O[C@@H](CO)[C@H](O)[C@@H](O)[C@@H]4O)ccc(O)c3oc2c1	-2.7
COc1cccc(-c2nnc(SCC(=O)Nc3ccc(Oc4ccccc4)cc3)n2Cc2ccco2)c1	0.6
COP(=O)(O)C[C@@H]1CCc2cc(C)cc([C@H](CC(C)C)NC(=O)OCc3ccccc3)c2O1	5.6
